MCF10A rereplic: inducers of DNA re-replication in MCF 10A breast cells. MCF 10A DNA re-replication, Hoechst nuclear intensity, 48 h. Potency, µM (titrated, usually from 46.1 µM), hits mostly activators. hit rate 2.9% among 350,000. AID 624296; note: nearly all actives have a fitted effect of over 50% in size
uPA surface inh: inhibitors of cell surface uPA generation | Potency, µM (doses to about 38.3 µM), most hits filed as inhibitors | cell surface uPA generation assay, qHTS | hit rate 0.31% among 330,000; active = well fitted inhibition curve with a large enough effect; inconclusive = small, poorly fitted or top-dose-only effect; inactive = no such curve, though single readings can be large or run the other way; tested in mouse RAW 264.7 cells; note: nearly all actives have a fitted effect of over 55% in size
SW480 rereplic: inducers of DNA re-replication in SW480 colon cancer cells; SW480 DNA re-replication, Hoechst DNA content imaging, 48 h; Potency, µM (top dose mostly 46.1 µM), most hits filed as activators; hit rate 1.8% among 340,000; note: nearly all actives have a fitted effect of over 55% in size
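Hoechst fluorescence of nuclei (405 nm excitation, 500-530 nm emission) measured by plate-scanning imager after 48 hr compound exposure at 37 C; re-replication scored as increased number of nuclei with elevated intensity.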
Giardia killer: kills Giardia lamblia; Giardia lamblia trophozoite viability; activity change, % at 7.66 µM, hits read low; hit rate 0.15% among 340,000; in the data active = activity change below about -80%; inconclusive = between about -30% and that limit;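 note: parasites exposed to compound for two days anaerobically before the ATP read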
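Giardia trophozoites, 100 cells per well, were exposed to compounds for 48 hrs at 37 deg C under anaerobic conditions; viability was then read as ATP content by bioluminescence after 15-30 min at room temperature.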
Large screens that a line does not name were inactive. In the library only some 4.3% were active in any assay of this set; here they are far more common. Unless noted, calls come from the whole dose curve; as a rule, active = well fitted activation curve with a large enough effect; inconclusive = small, poorly fitted or top-dose-only effect; inactive = no such curve, though single readings can be large or run the other way.

N#Cc1cccc(S(=O)(=O)N2CCN(c3nc(-c4cccs4)nc4ccccc34)CC2)c1	none (no result: MCF10A rereplic, uPA surface inh, SW480 rereplic)
Cc1ccc(NC2=CC(=O)CC(c3ccco3)C2)c(N)c1 (stereo unspecified)	MCF10A rereplic 10µM
COc1ccc(CC(=O)N/N=C/c2cc(Br)cs2)cc1OC	none
Cc1cccc(-n2nc([N+](=O)[O-])c(=NCc3cccnc3)n2O)c1	Giardia killer -88
CC(Oc1ccccc1)C(=O)NNC(=O)c1ccccn1 (stereo unspecified)	SW480 rereplic inconclusive
Cc1ccc(C(=O)/C=C/c2cn(CN3CCN(C)CC3)c3ccccc23)cc1	MCF10A rereplic 18µM, SW480 rereplic 18µM (no result: uPA surface inh)
O=C(O)c1cccc(-c2noc(-c3ccccc3F)n2)c1	none (no result: uPA surface inh, Giardia killer)
O=C(NC1CCCCCC1)c1ccc([N+](=O)[O-])s1	MCF10A rereplic inconclusive, SW480 rereplic 18.4µM, Giardia killer inconclusive
COc1ccc(C(=O)NCC(=O)OCC(=O)c2cccc3ccccc23)cc1	none (no result: MCF10A rereplic, uPA surface inh, SW480 rereplic)
Cc1cc(C)c(S(=O)(=O)/N=C2\C=C(NS(=O)(=O)c3ccccc3)C(=O)c3ccccc32)c(C)c1	none
C=CCCC(=O)Nc1nc(C)c(-c2csc(Nc3ccccc3OC)n2)s1	uPA surface inh 3.5µM, SW480 rereplic inconclusive
COc1ccc(-c2c(C#Cc3ccsc3)c3cc(-c4ccc5cc[nH]c5c4)ccc3n2C)cc1	MCF10A rereplic 2.3µM, SW480 rereplic inconclusive
CCCCNC(=O)c1ccc2nc(-c3cccs3)c(-c3cccs3)nc2c1	none (no result: MCF10A rereplic, uPA surface inh, SW480 rereplic)
O=C(NCc1ccccc1)c1cccc2c1C(=O)c1ccc(/C=C/c3ccccc3)cc1S2(=O)=O	MCF10A rereplic 18.4µM, SW480 rereplic 23.1µM
CC(C)(C)OC(=O)NCCCCCNC(=O)c1ncn(Cc2ccccc2)c1C(=O)NCCCCCNC(=O)OC(C)(C)C	none
COc1ccc2ccccc2c1/C=N/NC(=O)c1nnn(-c2nonc2N)c1C(C)C	MCF10A rereplic inconclusive
CC(C)c1ccc(N=c2c([N+](=O)[O-])nn(-c3ccc4c(c3)OCCO4)n2O)cc1	Giardia killer inconclusive
Cc1cc(O)c2c(c1)OC1(C)CCC3C(C)(C)CCCC34COC2C14 (stereo unspecified)	MCF10A rereplic inconclusive (no result: uPA surface inh, Giardia killer)
Cc1ccc(NC(=O)CCC(=O)NNC(=O)COc2ccc([N+](=O)[O-])cc2)c(C)c1	MCF10A rereplic 1.6µM
Cc1cc(Cl)c(OCCn2ccnc2)c(Br)c1	MCF10A rereplic 4.6µM
CCc1nnc(NC(=O)c2ccc(S(=O)(=O)N(CC(C)C)CC(C)C)cc2)o1	MCF10A rereplic 8.9µM
Cc1cccc(NC(=O)CSc2cc(C)c(C#N)c3nc4ccccc4n23)c1	SW480 rereplic 2.9µM
O=C1C=CC(=O)N1CCCCCCCCCCN1C(=O)C=CC1=O	MCF10A rereplic inconclusive, SW480 rereplic 6.5µM
Cc1ccc(CNC(=O)Cc2ccc(-n3cccc3)cc2)cc1	MCF10A rereplic 5.8µM, SW480 rereplic 4.1µM
Cc1ccccc1C1c2[nH]c3ccccc3c2C[C@H]2C(=O)N(c3ccccc3C(=O)NCCCN3CCOCC3)C(=O)N12 (stereo partly specified)	MCF10A rereplic 12µM, uPA surface inh inconclusive, SW480 rereplic inconclusive
O=c1cc(-c2ccc(O)c(O)c2)oc2c1ccc1ccccc12	MCF10A rereplic inconclusive, uPA surface inh 2.5µM, SW480 rereplic inconclusive
Cc1ccc(NC(=O)c2ccc([N+](=O)[O-])cc2Cl)nc1	MCF10A rereplic inconclusive, Giardia killer inconclusive
CCCCNC(=O)[C@]1(C)CCC[C@@]2(C)C3CC[C@@]4(C)C[C@]3(CCC21)CC4=O (stereo partly specified)	none
COc1ccc(C(=O)Nc2ccc(OCC(F)(F)C(F)F)c(C(F)(F)F)c2)cc1OC	none
O=C(NNc1nc2ccc(Cl)cc2s1)c1cc(-c2cccs2)nc2ccccc12	MCF10A rereplic 18.4µM, uPA surface inh inconclusive, SW480 rereplic inconclusive
NN=C1c2ccccc2C(=O)C1C(=O)C(c1ccccc1)c1ccccc1 (stereo unspecified)	MCF10A rereplic 12µM
COc1cc2nc(N3CCN(c4cc(C)ccc4C)CC3)nc(N)c2cc1OC	MCF10A rereplic 6.5µM, SW480 rereplic inconclusive, Giardia killer inconclusive
O=C1c2ccccc2S(=O)(=O)c2cc(N3CCOCC3)ccc21	MCF10A rereplic inconclusive, uPA surface inh 2.5µM, Giardia killer inconclusive
O=C(O)C(c1ccccc1)N1C(=O)c2cccc3cccc(c23)C1=O (stereo unspecified)	none
CCOC(=O)c1c(C)[nH]c(C(=O)OCC(=O)Nc2cc(C)nn2-c2ccccc2)c1C	none
CCOc1cc(/C=C2/C(=O)ON=C2C)ccc1OCc1ccccc1F	MCF10A rereplic inconclusive, SW480 rereplic 23µM
Oc1ccccc1Nc1nc(NCc2ccccc2)c2ccccc2n1	MCF10A rereplic 16µM (no result: uPA surface inh)
NC(=O)C(OC(=O)CNC(=O)C1CCCCC1)c1ccccc1 (stereo unspecified)	none (no result: MCF10A rereplic, uPA surface inh, SW480 rereplic)
COc1ccc(CCNC(=O)c2cc(=O)c3cc(C)ccc3o2)cc1OC	none
CCOC(=O)c1nn(-c2cccc(OC)c2)c2nc(Nc3ccccc3)cc(=O)n12	MCF10A rereplic inconclusive, SW480 rereplic 23µM

Bioassay records as filed in PubChem.
